This is an account of results in PubChem BioAssay AID2737 (National Center for Advancing Translational Sciences (NCATS), 2010).

Structures are written as SMILES. Active and inactive are the calls of the source.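 The calls were made as follows: active = compounds inhibiting cruzain with a measured inhibition constant Ki under 100 µM; inactive = the rest.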

Sequence of Cruzipain (Trypanosoma cruzi) (P25779 123-467 limits assumed): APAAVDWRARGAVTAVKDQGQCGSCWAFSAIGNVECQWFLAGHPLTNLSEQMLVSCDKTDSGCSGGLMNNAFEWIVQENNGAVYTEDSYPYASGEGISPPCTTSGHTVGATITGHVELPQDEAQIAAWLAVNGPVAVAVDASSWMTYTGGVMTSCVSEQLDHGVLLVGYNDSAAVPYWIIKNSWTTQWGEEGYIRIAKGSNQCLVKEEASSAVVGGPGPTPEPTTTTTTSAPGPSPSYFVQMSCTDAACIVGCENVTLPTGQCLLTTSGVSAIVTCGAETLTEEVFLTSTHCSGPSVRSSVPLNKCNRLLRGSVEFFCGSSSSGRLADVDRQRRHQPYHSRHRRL

This assay concerns the target Cruzipain (Trypanosoma cruzi) (UniProt P25779). In words: Confirmation Competitive Binding Assay for Inhibitors of Cruzain. As to conditions: recombinant cruzain, Z-FR-AMC fluorogenic cleavage, Ki. Here is the method: Cruzain is a cysteine protease from the tropical parasite Trypanosoma cruzi. This assay protocol is for follow-up Ki determination of cruzain inhibitors of interest. Cruzain inhibition was determined using a competitive binding assay. See following references for additional details: Jadhav A, et al. J Med Chem. 2010 Jan 14;53(1):37-51. Mott BT, et al. J Med Chem. 2010 Jan 14;53(1):52-60. Assay Provider: Shoichet, Brian; University of California, San Fancisco Screening Center PI: Austin, C.P. Screening Center: NIH Chemical Genomics Center [NCGC]
Cruzain activity was measured by monitoring the cleavage of the fluorogenic substrate Z-Phe-Arg-aminomethylcoumarin (Z-FR-AMC). All cruzain assays were performed in Sodium Acetate 0.1 M pH 5.5 and in the presence of 5 mM dithiothreitol (DTT). The final concentration of cruzain was 0.4 nM, and the substrate concentration was 2.5 uM (Km = 2 uM), except for Ki determination, when the Z-FR-AMC varied from 0.31 to 20 uM, in two fold increments. Assays were conducted in presence of 0.01% Triton X-100. Assays were followed for five minutes, and activity was calculated based on initial rates. […] Data was analyzed with Prism 4 (GraphPad), and Ki values were determined from Lineweaver-Burk and Dixon plots.
As to `O=C(COc1ccccc1Br)NCCc1nc2ccccc2[nH]1`, the Potency is 2000 nM (active). Turning to `Cc1ccc(C)c(OCCn2c(CCNC(=O)C3CCCCC3)nc3ccccc32)c1`, the Potency was 2000 nM (active).
